Our source for the outcome and AC50 values is PubChem BioAssay (EPA / NIEHS).

The term AC50 denotes the concentration giving half of the maximal activity seen.

The source made the active and inactive calls. The calls were made as follows: active = hit-call score of the fitted dose curve at least 0.9, where 1 is the maximum; inactive = score below 0.9.

Read-out in assay [1]: Thrombomodulin, THBD (gene 7056)
In words: BSK_CASM3C_Thrombomodulin: BioMAP Diversity Plus: CASM3C Assay for Thrombomodulin Biomarker Activity (AID 2283051).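 Also: thrombomodulin protein level measured by ELISA 24 h after dosing.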 The note with it: primary human coronary artery smooth muscle cells; actives raise or lower the signal.

Read-out in assay [2]: Tissue Factor, F3 (gene 2152)
In words: BSK_CASM3C_TissueFactor: BioMAP Diversity Plus: CASM3C Assay for Tissue Factor Biomarker Activity (AID 2283052).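 Also: cell surface tissue factor protein level read by ELISA.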 The note with it: primary human coronary artery smooth muscle cells; actives raise or lower the signal.

Read-out in assay [3]: Interferon-gamma inducible Protein 10 (IP10), CXCL10 (gene 3627)
The assay can be described thus: BSK_hDFCGF_IP10: BioMAP Diversity Plus: hDFCGF Assay for Interferon-gamma inducible Protein 10 (IP10) Biomarker Activity (AID 2283053). The note with it: primary human foreskin fibroblasts; actives raise or lower the signal. Summed up:
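Chemical-treated human skin fibroblasts (primary) were sampled at 24 h for IP-10 by ELISA. Both increases and decreases relative to DMSO were scored.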

Read-out in assay [4]: Urokinase-type plasminogen activator receptor (uPAR), PLAUR (gene 5329)
The assay can be described thus: BSK_CASM3C_uPAR: BioMAP Diversity Plus: CASM3C Assay for Urokinase-type plasminogen activator receptor (uPAR) Biomarker Activity (AID 2283054).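 Also: cell-surface uPAR protein level quantified by ELISA.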 The note with it: primary human coronary artery smooth muscle cells; actives raise or lower the signal.

Read-out in assay [5]: Vascular cell adhesion molecule 1 (VCAM1), VCAM1 (gene 7412)
The assay can be described thus: BSK_CASM3C_VCAM1: BioMAP Diversity Plus: CASM3C Assay for Vascular cell adhesion molecule 1 (VCAM1) Biomarker Activity (AID 2283055).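 Also: VCAM-1 protein level quantified by ELISA on the cells.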 The note with it: primary human coronary artery smooth muscle cells; actives raise or lower the signal.

Read-out in assay [6]: Collagen III, COL3A1 (gene 1281)
In words: BSK_hDFCGF_CollagenIII: BioMAP Diversity Plus: hDFCGF Assay for Collagen III Biomarker Activity (AID 2283056). The note with it: primary human foreskin fibroblasts; actives raise or lower the signal. Summed up: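 Human foreskin fibroblast primary cultures sampled 24 h after dosing; Collagen III quantified by ELISA. Signal fitted bidirectionally against DMSO baseline.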

Read-out in assay [7]: Epidermal growth factor receptor (EGFR), EGFR (gene 1956)
The assay can be described thus: BSK_hDFCGF_EGFR: BioMAP Diversity Plus: hDFCGF Assay for Epidermal growth factor receptor (EGFR) Biomarker Activity (AID 2283057). The note with it: primary human foreskin fibroblasts; actives raise or lower the signal. Summed up: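 Cell-based multiplexed assay in primary human foreskin fibroblasts. EGFR is read by ELISA 24 h after treatment and compared with DMSO controls.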

Read-out in assay [8]: Interleukin-8 (IL8), CXCL8 (gene 3576)
The assay can be described thus: BSK_hDFCGF_IL8: BioMAP Diversity Plus: hDFCGF Assay for Interleukin-8 (IL8) Biomarker Activity (AID 2283058). The note with it: primary human foreskin fibroblasts; actives raise or lower the signal. Summed up:
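Primary human foreskin fibroblasts (hDFCGF system) dosed with chemical; IL-8 measured by ELISA 24 hours later. Bidirectional curve fitting relative to DMSO baseline; cytotoxicity tracked in parallel cultures by SRB total protein staining.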

Assay [9] in a line: BSK_hDFCGF_Proliferation: Cell Proliferation Assessment in the BioMAP Diversity Plus: hDFCGF Assay (AID 2283059).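 Also: curves fitted for both rise and fall of signal versus DMSO baseline.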 The note with it: primary human foreskin fibroblasts. Summed up: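 Total protein read at 560 nm after 0.1% SRB staining of TCA-fixed human skin fibroblasts, […]. Activity is fitted in both directions relative to DMSO as baseline.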

Read-out in assay [10]: Macrophage colony-stimulating factor (MCSF), CSF1 (gene 1435)
The assay can be described thus: BSK_hDFCGF_MCSF: BioMAP Diversity Plus: hDFCGF Assay for Macrophage colony-stimulating factor (MCSF) Biomarker Activity (AID 2283060). The note with it: primary human foreskin fibroblasts; actives raise or lower the signal. Summed up: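 Human foreskin fibroblast primary cultures; M-CSF measured by ELISA 24 hours after chemical dosing. Bidirectional fitting relative to DMSO, with overt cytotoxicity tracked by parallel SRB total-protein staining (0.1% SRB, 10% TCA fixation, 560 nm).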

Assay [11] can be described thus: BSK_hDFCGF_SRB: Viability Assessment in the BioMAP Diversity Plus: hDFCGF Assay (AID 2283061).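 Also: cells exposed to compound for 24 h before the read.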 The note with it: primary human foreskin fibroblasts. Summed up:
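Human foreskin fibroblasts in 96-well plates were treated 24 h. Total protein was measured by 0.1% SRB staining after 10% TCA fixation, read at 560 nm. Data were fitted bidirectionally against DMSO.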

Read-out in assay [12]: TIMP metallopeptidase inhibitor 1 (TIMP1), TIMP1 (gene 7076)
The assay can be described thus: BSK_hDFCGF_TIMP1: BioMAP Diversity Plus: hDFCGF Assay for TIMP metallopeptidase inhibitor 1 (TIMP1) Biomarker Activity (AID 2283062). The note with it: primary human foreskin fibroblasts; actives raise or lower the signal. In outline:
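Human foreskin fibroblast primary cultures dosed for 24 h; secreted/surface TIMP-1 quantified by ELISA. Bidirectional curve fitting against DMSO baseline; cytotoxicity tracked in parallel cultures by SRB total-protein staining.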

Read-out in assay [13]: Monokine induced gamma interferon (MIG), CXCL9 (gene 4283)
In words: BSK_hDFCGF_MIG: BioMAP Diversity Plus: hDFCGF Assay for Monokine induced gamma interferon (MIG) Biomarker Activity (AID 2283063). The note with it: primary human foreskin fibroblasts; actives raise or lower the signal. Summed up:
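MIG/CXCL9 measured by ELISA 24 h after dosing primary human skin fibroblasts. Activity fitted in both directions against DMSO controls. Cytotoxicity was checked in parallel cultures by SRB staining read at 560 nm.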

Read-out in assay [14]: Matrix Metallopeptidase 1 (MMP1), MMP1 (gene 4312)
The assay can be described thus: BSK_hDFCGF_MMP1: BioMAP Diversity Plus: hDFCGF Assay for Matrix Metallopeptidase 1 (MMP1) Biomarker Activity (AID 2283064). The note with it: primary human foreskin fibroblasts; actives raise or lower the signal. In outline: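 Human foreskin fibroblasts exposed to chemical for 24 h; MMP1 detected by ELISA, with DMSO as baseline for bidirectional fitting.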

Read-out in assay [15]: Vascular cell adhesion molecule 1 (VCAM1), VCAM1 (gene 7412)
The assay can be described thus: BSK_hDFCGF_VCAM1: BioMAP Diversity Plus: hDFCGF Assay for Vascular cell adhesion molecule 1 (VCAM1) Biomarker Activity (AID 2283065).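 As to AC50: VCAM-1 protein level quantified by ELISA after 24 h chemical exposure.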 The note with it: primary human foreskin fibroblasts; actives raise or lower the signal. Summed up: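 Human foreskin fibroblast primary cells dosed with chemical, VCAM-1 measured by ELISA at 24 h. Bidirectional curve fitting relative to DMSO as negative control/baseline.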

Read-out in assay [16]: Plasminogen activator inhibitor-1 (PAI1), SERPINE1 (gene 5054)
The assay can be described thus: BSK_hDFCGF_PAI1: BioMAP Diversity Plus: hDFCGF Assay for Plasminogen activator inhibitor-1 (PAI1) Biomarker Activity (AID 2283066). The note with it: primary human foreskin fibroblasts; actives raise or lower the signal. In outline: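 Human skin fibroblast cultures receive chemical for 24 h before PAI-1 is measured by ELISA; signal changes are fitted bidirectionally against DMSO-treated wells.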

Read-out in assay [17]: Intercellular Adhesion Molecule 1 (ICAM1), ICAM1 (gene 3383)
The assay can be described thus: BSK_KF3CT_ICAM1: BioMAP Diversity Plus: KF3CT Assay for Intercellular Adhesion Molecule 1 (ICAM1) Biomarker Activity (AID 2283067). The note with it: primary human keratinocytes with fibroblasts; actives raise or lower the signal. In outline: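 Human keratinocyte–foreskin fibroblast co-culture was treated for 24 h. Cell-surface ICAM-1 was quantified by ELISA, fitted bidirectionally relative to DMSO. Cytotoxicity was checked in parallel cultures by SRB total-protein staining.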

Read-out in assay [18]: Interferon-gamma inducible Protein 10 (IP10), CXCL10 (gene 3627)
The assay can be described thus: BSK_KF3CT_IP10: BioMAP Diversity Plus: KF3CT Assay for Interferon-gamma inducible Protein 10 (IP10) Biomarker Activity (AID 2283068). The note with it: primary human keratinocytes with fibroblasts; actives raise or lower the signal. In outline: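 Human keratinocyte plus foreskin fibroblast primary co-culture exposed to test chemical for 24 h; IP-10 measured by ELISA. Concentration-response fitted bidirectionally against DMSO control as baseline.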

Assay [19] in a line: BSK_KF3CT_SRB: Viability Assessment in the BioMAP Diversity Plus: KF3CT Assay (AID 2283069).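 Also: read 24 h after compound addition; fitted for both signal gain and loss against DMSO baseline.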 The note with it: primary human keratinocytes with fibroblasts. Summed up:
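Overt cytotoxicity is assessed as total protein by sulforhodamine B staining in parallel human skin co-cultures at 24 h after dosing. DMSO serves as negative control and baseline.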

Read-out in assay [20]: Interleukin-1 alpha (IL1a), IL1A (gene 3552)
In words: BSK_KF3CT_IL1a: BioMAP Diversity Plus: KF3CT Assay for Interleukin-1 alpha (IL1a) Biomarker Activity (AID 2283070). The note with it: primary human keratinocytes with fibroblasts; actives raise or lower the signal. Summed up:
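Readout is IL-1a level by ELISA, compared bidirectionally with DMSO as baseline. Cells: human keratinocytes co-cultured with foreskin fibroblasts, harvested 24 h post-dose.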

For `C#CCOC(=O)/C=C(C)/C=C/CC(C)CCCC(C)C` (centres undefined), the result in [1], in [3], in assay [4], in assay [5], in assay [7] and in assay [8] was inactive. Also, the result in assay [9], in assay [11], in [12], in assay [13], in [14] and in [17] was inactive. Further, the outcome in [18], in assay [19] and in [20] was inactive. Besides, the concentration at half-maximal activity (AC50) in [2] is 4.03 µM (active); in assay [6], 12.6 µM (active); in [10], 10 µM (active); in assay [15] it was 5.7 µM (active); in [16], 11.6 µM (active).
With `O=S(=O)(c1ccc(Cl)cc1)c1cc(Cl)c(Cl)cc1Cl`, the AC50 was 8.36 µM (active) in assay [1]; 20 µM (active) in assay [4]; 0.016 µM (active) in [5]; 3.97 µM (active) in assay [6]; 20 µM (active) in assay [9]. The outcome in assay [2], in [3], in [7], in [8], in assay [10] and in assay [11] was inactive. Moreover, the outcome in assay [12], in [13], in assay [14], in assay [15], in [17] and in assay [18] was inactive. In addition, the result in [19] and in assay [20] was inactive.
Take `CC(C=O)Cc1ccc2c(c1)OCO2` (centres undefined): the outcome in assay [1], in [2], in assay [3], in assay [4], in assay [5] and in assay [6] was inactive. For the same compound, the result in [7], in assay [8], in assay [9], in [10], in [11] and in assay [12] was inactive. Moreover, the outcome in assay [13], in assay [14], in [15], in assay [16], in [17] and in assay [18] was inactive. The outcome in assay [19] and in [20] was inactive.
`CCN(CC)C(=O)C(Cl)=C(C)OP(=O)(OC)OC`: the result in [1], in assay [2], in assay [3], in [4], in assay [5] and in [6] was inactive. The result in [7], in assay [8], in [9], in [10], in assay [11] and in assay [12] was inactive. The result in [13], in assay [14], in assay [15], in assay [16], in assay [17] and in assay [18] was inactive. For the same compound, the outcome in assay [19] and in assay [20] was inactive.
In the case of `C[C@]12CC[C@@H](O)C[C@@H]1CC[C@@H]1[C@@H]2CC[C@]2(C)C(=O)CC[C@@H]12`, the outcome in assay [1], in assay [2], in assay [3], in assay [4], in [5] and in assay [6] was inactive. The result in assay [7], in assay [8], in assay [9], in [10], in assay [11] and in assay [12] was inactive. The result in assay [13], in [14], in assay [15], in assay [16], in [17] and in [18] was inactive. Also, the result in assay [19] and in [20] was inactive.
As to `O=C(O)C1(c2ccc3c(c2)OC[C@H](Cc2ccc(-c4ccccc4)cc2)[C@H]3O)CCCC1`, the outcome in [1] and in assay [2] was inactive. Also, the AC50 was 7.31 µM (active) in [3]; 28 µM (active) in assay [4]; 20 µM (active) in [5]; 4.51 µM (active) in assay [6]; 5.5 µM (active) in assay [7]; 14.7 µM (active) in [8]. In addition, the concentration at half-maximal activity (AC50) in assay [9] was 6.62 µM (active); in assay [10], 8.18 µM (active); in assay [11], 7.76 µM (active); in [12], 11.7 µM (active); in assay [13] it was 12.8 µM (active); in assay [14] it was 7.46 µM (active). The AC50 in assay [15] is 5.32 µM (active); in [16], 5.07 µM (active); in [17], 30.3 µM (active); in assay [18] it was 9.87 µM (active); in assay [19] it was 25.7 µM (active); in assay [20], 31.3 µM (active).
